Compound activity deposited in PubChem BioAssay by National Center for Advancing Translational Sciences (NCATS).
In the library only some 17% were active in any assay of this set; here they are far more common.
ATXN2 expr inh – inhibitors of ATXN2 expression; HEK-293 ATXN2-luciferase reporter, luminescence, 24 h; Potency, µM (doses to about 57 µM), for the others: top-dose activity change, negative = inhibition, hits mostly inhibitors; actives 0.72% (n = 360,000); note: % is set by controls: 0 for no effect and ±100 for the full control effect; nearly all actives have a fitted effect of over 55% in size
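qHTS (up to 57 uM final) was run with 24 h compound exposure of reporter cells at 37 °C. Each well was multiplexed: SteadyGlo luminescence measured ATXN2-luciferase expression after a fluorogenic Gly-Phe-AFC viability readout (25 uM final).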
DT40 TDP1 CPT – DT40-hTDP1 cell growth loss with CPT; chicken DT40 Tdp1-/-;hTDP1 cells + 20 nM CPT, ATP luminescence, 48 h; Potency, µM (doses to about 46.2 µM), for the others: at the top dose activity change, negative = growth inhibition, usual class: inhibitors; actives 12% (n = 420,000); note: % is set by controls: 0 for no effect and ±100 for the full control effect; nearly all actives have a fitted effect of over 55% in size
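Chicken DT40 Tdp1-/- cells stably complemented with human TDP1 were seeded at 400 cells/well in medium containing 20 nM camptothecin, exposed to pin-transferred compounds, and grown at 37 °C for at least 48 hr. Viability was read as ATP luminescence.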
TDP1 cell noCPT – qHTS for Inhibitors of human tyrosyl-DNA phosphodiesterase 1 (TDP1): qHTS in cells in absence of CPT | actives 15% (n = 420,000) | DT40 Tdp1-/- hTDP1 cells, no CPT, ATP luminescence, 48 h | AID 686978, 2013 | Potency, µM (doses to about 46.2 µM), for the others: at the highest dose activity change, negative = growth inhibition, most hits filed as inhibitors; note: % is set by controls: 0 for no effect and ±100 for the full control effect; nearly all actives have a fitted effect of over 55% in size
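Cells were dispensed at 400 per well, compounds added by pin tool, plates incubated ≥48 hr at 37 °C, then CellTiter-Glo added for 30 min at room temperature before luminescence reading. Line: DT40 Tdp1-/- complemented with hTDP1; camptothecin omitted.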
S2 tox – reduces viability in counter-screen for ATXN expression inhibitors. S2 cells (HEK-293 line with an ATXN2-luciferase reporter) viability, CellTiter-Fluor protease fluorescence, 24 h. Potency, µM (top dose mostly 56.7 µM), most hits filed as cytotoxic. actives 0.49% (n = 400,000); note: nearly all actives have a fitted effect of over 40% in size
TGFb SMAD3 inh – inhibitors of TGF-b signaling; actives 1.2% (n = 410,000); Potency, µM (top dose mostly 46.1 µM), for the others: at the top dose activity, negative = inhibition, hits mostly inhibitors; AID 588855; HepG2 CAGA-GFP TGF-b/SMAD3 reporter, GFP fluorescence, 18 h; TGF-beta stimulated, 500 pg/mL final; note: % is set by controls: 0 for no effect and ±100 for the full control effect; nearly all actives have a fitted effect of over 65% in size
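HEPG2 CAGA-GFP cells (1000/well, DMEM with 1% FBS) were pre-incubated 2 h at 37 degrees C, given compound by pin tool, then stimulated with TGF-beta at 500 pg/mL final for 18 h before per-cell GFP fluorescence imaging.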
HepG2 tox – kills HepG2 cells in TGF-b inhibitor counter-screen; HepG2 CAGA-GFP viability, ATP luminescence, 18 h; AID 588856; actives 0.76% (n = 410,000); Potency, µM (titrated, usually from 46.1 µM), for the others: top-dose activity change, negative = cytotoxicity, hits mostly cytotoxic
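HepG2 CAGA-GFP cells (1000/well, DMEM with 1% FBS) received compound, then TGF-beta at 500 pg/mL final, and were incubated 18 hours at 37 degrees C. Viability was read by CellTiter-Glo luminescence. Media-only wells were set as complete cell-killing and DMSO as no toxicity.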
* marks the source's active call; other numbers are inactive results; i = inactive; ? = inconclusive; · = no result shown; [ ] = another dose, or the depositor's remark. Calls come from the whole dose curve; as a rule, active = well fitted curve in the direction sought with a large enough effect; inconclusive = small, poorly fitted or top-dose-only effect, or another doubt; inactive = no such curve, though single readings can be large; an effect the other way counts as inactive or inconclusive. Potency is the fitted concentration of half-maximal effect.

SMILES | ATXN2 expr inh | DT40 TDP1 CPT | TDP1 cell noCPT | S2 tox | TGFb SMAD3 inh | HepG2 tox
Cc1nc(CNC(=O)c2cc(COc3ccc(F)cc3Cl)on2)cs1 | -1.5% | ? | ? | i | 4.5% | -11.4%
CCOC(=O)C1CCN(c2nc3c(S(=O)(=O)c4ccccc4)nnn3c3ccsc23)CC1 | · | 14.6µM* | 20.6µM* | · | -36.0% | -27.7%
Cc1ccccc1CN1C(=O)c2ccccc2S(=O)c2ccc(C(=O)NCc3ccco3)cc21 (stereo not given) | 2.6% | ? | ? | i | 0.0% | -5.1%
COc1ccc(NC(=O)CN(C)C(=O)c2cccc(S(=O)(=O)N3CCN(c4ccc(F)cc4)CC3)c2)cc1 | -36.9% | 13µM* | ? | i | -5.6% | -13.8%
CC(=O)Nc1nonc1-c1nnc(SCC(=O)Nc2cc(C)cc(C)c2)n1-c1ccccc1 | 5.5% | ? | ? | i | -1.2% | 4.5%
CCOC(=O)/C(C#N)=N/Nc1c(C)n(C)n(-c2ccccc2)c1=O | 8.5% | 16.4µM* | 16.4µM* | i | 0.0% | -2.8%
CC(=O)SC1CC(=O)C=C2CCC3C4CCC(=O)OC4(C)CCC3C21C (stereo not given) | 6.7% | 14.8% | -10.9% | i | 16.5% | -1.2%
Cc1cc2nc(-c3cccc(NC(=O)CSc4ccc(Cl)cc4)c3)oc2cc1C | 96.3% | 16.4µM* | ? | i | 23.9% | 10.8%
Cc1cccc(S(=O)(=O)c2cn(Cc3ccccc3)c3cc(N4CCCCC4C)c(F)cc3c2=O)c1 (stereo not given) | · | -58.4% | ? | · | -10.0% | -4.2%
CC1(C)NC(=O)N(CC(=O)N2CCN(c3cccc(C(F)(F)F)c3)CC2)C1=O | -10.8% | ? | ? | i | -5.6% | -96.3%
Cc1cccc(C(=O)Nc2cccc(C(=O)OCc3cc(=O)n4c5c(sc4n3)CCCC5)c2)c1 | · | ? | ? | · | -7.7% | -25.2%
COc1ccc2c(c1)[nH]c1c(=O)n(CCC3=CCCCC3)cnc12 | 6.7% | ? | 23.1µM* | i | 20.2% | 8.6%
Oc1ccc(Cc2ccccc2)c2cccnc12 | ? | 4.61µM* | 2.06µM* | i | -19.7% | -5.4%
Cc1nn(C)cc1CN(C)C(=O)c1sc2cccc(Cl)c2c1Cl | 3.6% | ? | -8.6% | i | 0.0% | -25.2%
Cc1ccc(-c2nc(N3CCN(S(=O)(=O)c4ccc(F)cc4)CC3)c3ccc(Cl)cc3n2)cc1 | · | · | · | · | 25.0% | 17.9%
Oc1c(CN2CCN(c3ccccn3)CC2)cc(Cl)c2cccnc12 | ? | 4.61µM* | 3.66µM* | i | ? | -51.7%
Cc1cccc(C)c1OCc1cc(C(=O)N(C)CCc2ccccn2)no1 | 0.1% | ? | ? | i | -7.5% | 12.7%
O=C(CN1CCCc2ccccc21)N/N=C/c1ccc(O)cc1O | ? | ? | 16.4µM* | i | -11.2% | -5.7%
Cc1ccc(N2CC(C(=O)Nc3ccc4c(c3)OCO4)CC2=O)cc1C (stereo not given) | 4.7% | ? | -11.9% | i | -28.0% | -35.9%
CCC1CN(CC(=O)NCc2cc(C)n(C)n2)Cc2cc(OC)ccc2O1 (stereo not given) | · | 18.4%[9.04 µM] | -2.6% | i | · | ·
COc1ccccc1NCC(=O)N/N=C/c1cccnc1 | 4.8% | -13.9% | -0.2% | i | 4.5% | 4.8%
CCOc1ccc(N(CC(=O)NC2CC3CCC2C3)S(=O)(=O)c2ccccc2)cc1 (stereo not given) | -15.2% | ? | -19.3% | i | 10.5% | 2.8%
CCC[C@@H](C=O)NC(=O)[C@H](CC(C)C)NC(=O)[C@H](CC(C)C)NC(=O)OCc1ccccc1 | 1.53µM* | · | · | · | · | ·
Cc1ccc(-c2nnc(Nc3ccc(F)cc3)c3ccccc23)cc1S(=O)(=O)NC(C)C | 10.8% | ? | 9.2µM* | i | -9.5% | -0.1%
O=C(OC(C(=O)NC1CCCC1)c1ccncc1)C1=Cc2ccccc2OC1 (stereo not given) | 1.7% | -12.8% | -21.8% | i | 4.0% | 4.2%
SMILES | ATXN2 expr inh | DT40 TDP1 CPT | TDP1 cell noCPT | S2 tox | TGFb SMAD3 inh | HepG2 tox
Cn1c(=O)c2nc(NCc3ccccc3)cnc2n(C)c1=O | -10.4% | ? | 13µM* | · | 3.2% | 6.4%
O=C1c2ccccc2NC(c2cn[nH]c2-c2ccc(Cl)cc2)N1O (stereo not given) | -36.0% | 16.4µM* | 16.4µM* | i | -13.6% | -21.7%
O=C(OCC(=O)N(CCc1ccccc1)Cc1ccccc1)c1ccc(F)c(S(=O)(=O)N2CCOCC2)c1 | · | ? | 2.91µM* | i | -7.2% | -28.9%
COc1ccccc1NC(=O)c1c(N=Cc2c(O)ccc3ccccc23)cnn1C | -20.3% | 8.2µM* | 6.51µM* | ? | -15.3% | -12.7%
COc1ccc(-n2nnnc2C2CCN(S(=O)(=O)c3ccc(C)cc3)CC2)cc1 | · | 13µM* | -75.8% | · | -13.2% | -5.2%
NS(=O)(=O)c1cccc(C(=O)N2CCCc3ccccc32)c1 | · | -4.4% | -20.9% | ? | 2.2% | -4.7%
CCC(=O)N(CCC(Cc1ccccc1)c1ccc2c(c1)OCO2)Cc1ccccc1F (stereo not given) | 2.9% | 7.31µM* | 4.61µM* | i | ? | -57.8%
CCOc1ccc(NC(=O)c2oc3ccccc3c2NC(=O)Cc2ccc(F)cc2)cc1 | -3.1% | -6.3% | ? | ? | -4.4% | -0.9%
CCOc1ccc(C(C(=O)NC2CCCCC2)N(C(=O)Cc2cccs2)c2ccc(-n3cnnn3)c(OC)c2)cc1 (stereo not given) | -7.7% | ? | 23.1µM* | i | 14.6% | 6.4%
CC(=O)N1c2ccc(S(=O)(=O)N3CCCCC3)cc2CC1C (stereo not given) | -4.8% | -10.0% | -11.6% | i | 8.1% | 12.0%
Cn1c(=O)c2c(ncn2CC(=O)N/N=C/C=C/c2ccccc2)n(C)c1=O | -6.5% | -7.1% | -4.4% | ? | 1.4% | 6.5%
O=C(c1ccco1)N1CCN(C2CN(C3CCCCC3)S(=O)(=O)C2)CC1 (stereo not given) | 14.1% | -8.1% | -10.9% | i | 2.7% | 0.4%
